Measurements published in PubChem BioAssay AID1053197 (The Scripps Research Institute Molecular Screening Center, 2014).
About 2,600 (0.7%) of roughly 370,000 compounds were called active. This is one part of a sample in which actives are shown more often than they occur. Unmarked numbers belong to inactive results.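 How the source made its calls: active means inhibition above a cutoff: mean of compounds within the control limits plus 3 SD of those (cut at about 17% in these data); inactive means the rest.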

molecular target: Sialate O-acetylesterase (Homo sapiens) (UniProt Q9HAT2); assay: human SIAE inhibitors, primary screen, biochemical, fluorescence polarization, FP-Rh probe, 1536-well HTS (AID 1053197); settings: SIAE FP-Rh probe binding, at 9.66 µM, stronger effect = higher value;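 further: 0% = plate median of compound wells and 100% = probe without SIAE protein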
Sequence (Q9HAT2 whole entry, looked up): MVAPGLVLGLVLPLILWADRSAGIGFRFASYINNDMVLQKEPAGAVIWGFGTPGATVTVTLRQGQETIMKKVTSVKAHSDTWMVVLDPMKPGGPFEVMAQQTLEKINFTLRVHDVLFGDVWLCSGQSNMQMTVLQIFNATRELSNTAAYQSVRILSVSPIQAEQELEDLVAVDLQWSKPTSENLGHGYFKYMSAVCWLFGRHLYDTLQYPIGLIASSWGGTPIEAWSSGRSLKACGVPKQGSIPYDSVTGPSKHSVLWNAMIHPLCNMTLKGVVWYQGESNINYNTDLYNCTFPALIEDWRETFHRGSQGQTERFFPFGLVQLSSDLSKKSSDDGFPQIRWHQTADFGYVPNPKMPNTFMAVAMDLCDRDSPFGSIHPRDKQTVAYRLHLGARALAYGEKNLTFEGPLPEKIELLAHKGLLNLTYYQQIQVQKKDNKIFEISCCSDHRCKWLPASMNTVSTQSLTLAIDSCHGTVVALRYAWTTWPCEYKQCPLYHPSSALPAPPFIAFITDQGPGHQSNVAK

Row | Structure (SMILES) | inhibition
1 | COc1ccc(CCNc2ncnc3nc[nH]c23)cc1OC | 32.2% (active)
2 | O=C(CSc1ccc(-c2ccc(F)cc2)nn1)Nc1ccc2c(c1)OCCO2 | 9.37%
3 | O=C(O)Cc1sc(-c2ccccc2)nc1-c1cccs1 | 23.1% (active)
4 | Cc1nc(NC(=O)C(C)(C)C)sc1[N+](=O)[O-] | -3.66%
5 | CCN1N=C(c2ccccc2)CCC1=O | -3.71%
6 | CCCn1c(O)c(CN2CCCC(C)C2)c(C)c(C#N)c1=O (stereo not drawn) | 43.7% (active)
7 | O=C1CC(c2ccccc2)=NN1c1ccc([N+](=O)[O-])cc1 | 19.8% (active)
8 | CC(c1ccc(N)cc1)c1cn(C)c2ccccc12 (stereo not drawn) | 10.7%
9 | Nc1cccc(S(=O)(=O)Nc2ccc(SC(F)F)cc2)c1 | -5.85%
10 | COC(=O)[C@]12C[C@H](CC(=O)NCCc3ccccc3OC)C(=O)N(Cc3ccco3)C1=C[C@H](C(C)C)O[C@@H]2C1CC1 | 0.34%
11 | CCn1c(CSc2ncccn2)nnc1SCC(=O)N1c2ccccc2CC1C (stereo not drawn) | 6.44%
12 | CN1c2ccc(C=O)c3c(C=O)ccc(c23)N(C)C1(C)C | 21.9% (active)
13 | O=C(NC1CCC1)c1ccc(C#CC2CC2)cn1 | 3.02%
14 | O=C(O)c1ccccc1N=N/C(=N/Nc1cc(S(=O)(=O)O)ccc1O)c1ccccc1 | 28.9% (active)
15 | O=S1(=O)c2c(NCc3ccco3)cccc2Oc2ccccc2CN1Cc1cn(Cc2cccc(C(F)(F)F)c2)nn1 | -2.9%
16 | COc1ccccc1N1CCN(c2ccc([N+](=O)[O-])nc2)CC1 | 3.93%
17 | CN(C(=O)c1cccc(NC(=O)Cc2cccc([N+](=O)[O-])c2)c1)C1CCCCC1 | -12.1%
18 | O=C(CCCCCN1C(=O)C2C3C=CC(C3)C2C1=O)Nc1ccccc1 (stereo not drawn) | 0.48%
19 | CC1CC(C)CN(C/C=C/c2ccccc2[N+](=O)[O-])C1 (stereo not drawn) | 2.91%
20 | O=C(NCc1ccc(Cl)cc1)C1CCCN(c2nc3ccccc3o2)C1 (stereo not drawn) | 1.99%
21 | O=C(Nc1ccc(Br)cc1)OCCN1C(=O)CCC12CCC(c1ccccc1)CC2 (stereo not drawn) | 2.49%
22 | O=C(NCc1cccs1)c1ccc2c(c1)ncn2C1CCCC1 | 6.82%

Row | Structure (SMILES) | inhibition
23 | Fc1ccc2nc(COCc3nc4ccc(F)cc4[nH]3)[nH]c2c1 | -7.18%
24 | O=C1CC[C@@]23CCCN2C(=O)CCC[C@H]3[C@H]1Cc1ccccc1 | 4.29%
25 | C[C@H](C(=O)N(C)c1ccccc1)[C@@H](O)c1ccc2ccccc2c1 | 3.1%
26 | Cc1nc(N2CCOCC2)sc1C(=O)NN | 4.29%
27 | CCOc1ccc(NC(=O)C/C(C)=N/NC(=O)Cc2cccs2)cc1 | 21.6% (active)
28 | O=c1[nH]n(-c2ccc([N+](=O)[O-])cc2)c(=O)c2ccccc12 | 31.2% (active)
29 | O=S(=O)(c1ccc(Br)cc1)N1CCC(c2nc3ccccc3[nH]2)CC1 | -5.23%
30 | Cc1ccccc1NC(=O)COC(=O)c1ccc(Sc2ncn[nH]2)c([N+](=O)[O-])c1 | 0.99%
31 | CN1[C@H](Cc2ccccc2)COc2cccc(N3CCSCC3)c2S1(=O)=O | -5.79%
32 | COP(=O)(O)CNC(=O)OCc1ccccc1 | 0.82%
33 | COc1ccccc1-n1c(SCC(=O)O)nc2sc3c(c2c1=O)CCC3 | -0.36%
34 | COc1ccc(N2CCN(c3ccc([N+](=O)[O-])nc3)CC2)cc1 | 27.9% (active)
35 | C/C(=N\NC(N)=S)c1cccnc1 | 1.42%
36 | C=CCN1[C@@H](Cc2ccccc2)COc2cccc(N3CCSCC3)c2S1(=O)=O | -1.03%
37 | CC(=N\NC(=O)c1cc(Br)ccc1O)/C(=N/O)C(=O)Nc1ccccc1 | 9.77%
38 | NS(=O)(=O)c1ccc(NC(=S)NC(=O)c2cccnc2)cc1 | 1.85%
39 | COCCNC(=O)Nc1ccc2nc(-c3ccco3)c(-c3ccco3)nc2c1 | 37.3% (active)
40 | O=C(Nc1cc(Cl)cc(Cl)c1)OCCN1CCCC12CCC(c1ccccc1)CC2 (stereo not drawn) | -10.1%
41 | COc1ccc(Cn2cc(COC(=O)N(C)Cc3ccccc3)nn2)cc1 | 0.99%
42 | O=S1(=O)c2c(cccc2N2CC[C@H](O)C2)O[C@@H]2CCN1C2 | 6.21%
43 | CCCC1CCC2(CCCN2CCOC(=O)NCc2ccccc2)CC1 (stereo not drawn) | -1.37%
44 | O=C(COC(=O)c1c(Cl)cccc1Cl)Nc1cccc(S(=O)(=O)NC2=NCCCCC2)c1 | -8.81%

Row | Structure (SMILES) | inhibition
45 | CCOC(=O)[C@]12CCCC3=C1N(CCC3)C(=O)[C@@H](CC(=O)N1CCSCC1)C2 | -3.23%
46 | Cc1cccc(C)c1NC(=O)CN(C)C(=O)CCC(=O)c1ccccc1 | 19.1% (active)
47 | C[C@H](C(=O)N(C)c1ccccc1)[C@@H](O)c1ccc(Cl)cc1 | -3.9%
48 | CCN(/N=C/c1ccccc1)c1cc(=O)n(C)c(=O)[nH]1 | 10.2%
49 | O=C(CSc1nc2ccccc2n1Cc1ccccc1Cl)N/N=C\c1c[nH]c2ccccc12 | -8.22%
50 | O=C(NCC1COc2ccccc2O1)c1ccc(NC(=O)c2cc(F)ccc2F)cc1 (stereo not drawn) | -1.61%
51 | Nc1ncnc2c1ncn2[C@@H]1O[C@H](C(=O)N2CCSC2)[C@@H](O)[C@H]1O | 1.67%
52 | O=C(CSc1nnc(COc2ccccc2)n1Cc1ccco1)c1ccc2ccccc2c1 | -7.8%
53 | Cc1ccnc(NS(=O)(=O)c2ccc(NC(=O)c3ccc(S(=O)(=O)N(C)C)cc3)cc2)n1 | -1.59%
54 | COc1ccc(-c2csc(Nc3ccc(O)cc3)n2)cc1 | 26.2% (active)
55 | COC(=O)c1c(C(=O)OC)c2n(c1C)CCS2 | -0.54%
56 | CC(C)C(C#CC1CC1)N(Cc1ccc2c(c1)OCO2)C(N)=NC(=O)/C=C/c1cccc(C(F)(F)F)c1 (stereo not drawn) | -3.05%
57 | CCOC(=O)N1CCN(C(=O)C[C@H]2C[C@@]3(C(=O)OC)C(=C[C@H](C(C)(C)C)O[C@@H]3C)N(Cc3ccc(Cl)cc3Cl)C2=O)CC1 | 4.46%
58 | COC(=O)C(C)Sc1ccc2nnc(-c3cccc(F)c3)n2n1 (stereo not drawn) | 24.6% (active)
59 | COc1ccc2[nH]cc(CCN3C(=O)c4ccc(C(=O)O)cc4C3=O)c2c1 | 11.4%
60 | Cn1c(NN)nc2sc3c(c2c1=O)CCC3 | 41.8% (active)
61 | Cc1ccc(C)c(NC(=O)NNC(=O)c2ccc3ccccc3c2O)c1 | 13.1%
62 | C/C(=N\NC(=O)CNc1cccc2ccccc12)c1ccc(Br)s1 | -5.3%
63 | COc1ccc(NS(=O)(=O)c2ccc(N3CCOCC3)c(NC(=O)c3ccccc3Br)c2)cc1 | -4.27%
64 | COc1cc(/C=C/C(=O)OCC(=O)NCCCc2ccccc2)ccc1O | 9.1%
65 | CCCCn1c(N)c(N(CC(C)C)C(=O)CN(C)S(=O)(=O)c2ccc(F)cc2)c(=O)[nH]c1=O | 2.93%
66 | O=C(NC1CCCC1)C1CSCCS(=O)(=O)N1Cc1ccccc1 (stereo not drawn) | -3.54%

Row | Structure (SMILES) | inhibition
67 | COC(=O)[C@]1(C#N)CC(=O)N(CC2CCCCC2)[C@@H]1c1ccccc1 | 2.31%
68 | CCOC(=O)C1CCN(C(=O)C(C)(C)NC(=O)Nc2ccccc2Cl)CC1 | -1.25%
69 | O=C(N/N=C1\CCSC1)c1cc(Cl)ccc1O | 8.12%
70 | Cc1ccc(C)c(NC(=O)CCS(=O)(=O)c2ccccc2)c1 | -0.04%
71 | O=C(O)/C(=C/c1cccnc1)NC(=O)c1ccccc1 | 5.04%
72 | COC(=O)[C@]12C[C@H](CC(=O)NCCCN3CCCC3=O)C(=O)N(CCc3ccc(OC)c(OC)c3)C1=C[C@H](COCc1ccccc1)O[C@@H]2C | -1.06%
73 | CCOC(=O)C(=O)C1C(=O)Nc2ccccc21 (stereo not drawn) | 20.6% (active)
74 | Cc1cc2ccccc2n1CCNC(=O)COc1ccc2ccccc2c1 | 27.9% (active)
75 | COCCCNC(=O)C[C@H]1C[C@@]2(C(=O)OC)C(=C[C@H](C(C)(C)C)O[C@@H]2C)N(Cc2ccc(Cl)cc2Cl)C1=O | -5.63%
76 | CN(Cc1ccc(C(F)(F)F)cc1)C(=O)[C@H]1O[C@@H](n2cnc3c(N)ncnc32)[C@H](O)[C@@H]1O | 81.3% (active)
77 | COC(=O)[C@H](C(C)C)N(CCCc1cn(Cc2ccccc2)nn1)S(=O)(=O)c1ccc(F)cc1Br | -3.32%
78 | COc1ccc2nc(Nc3nc4cc5c(cc4s3)OCCO5)sc2c1 | 21.1% (active)
79 | O=C1CC(c2ccc3c(c2)OCO3)N=C2N(CC3CC3)C/C(=C/c3ccccc3)N12 (stereo not drawn) | 6.68%
80 | COc1ccc(Cn2cc(CN3[C@@H](CC(C)C)COc4cc(Br)ccc4S3(=O)=O)nn2)cc1 | 0.93%
81 | O=C(OCc1nc2ccccc2[nH]1)C1CCCCC1 | 0.98%
82 | CCOC(=O)/C(N=Nc1cc(C(=O)O)cc(C(=O)O)c1)=C(\O)CCl | 21.9% (active)
83 | COc1cccc(CNC(=O)CNS(=O)(=O)c2ccc3nc(C)sc3c2)c1OC | 2.11%
84 | O=C(Cn1cncn1)N/N=C/c1c2ccccc2cc2ccccc12 | -1.87%
85 | CC(NCc1ccco1)C(=O)N1CCCCC1 (stereo not drawn) | 5.06%
86 | CCCC[C@H](C(=O)N(CC)c1ccccc1)[C@@H](O)c1ccc2ccccc2c1 | -0.99%
87 | Cc1nc(-c2ccc(Cl)cc2)sc1C(=O)NN | 17.1% (active)
88 | CCOc1cccc(-c2nnc(SCC(=O)NC3CC3)n2C)c1 | -3.03%
